Results from PubChem BioAssay (NCI).
Compounds without any hit were thinned out: in the full panel of roughly 83,000, 20% have a hit.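 Testing used 96-well plates and a 48-hour single-concentration exposure. Example: -40 means 40% of the starting cells died.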 Unmarked numbers belong to inactive results. Active and inactive are the calls of the source. Rule for the calls: active = growth percent below 10; inactive = the rest.

Tests used:
Assay in all cases: NCI-60 one-dose screen, 48 h (100 = growth as untreated, 0 = no growth, -100 = all killed)
Settings in all cases: 10 µM unless noted
T-47D breast = system: T-47D breast
BT-549 breast = system: BT-549 breast
MDA-MB-435 melanoma = system: MDA-MB-435 melanoma
SW-620 colon = system: SW-620 colon
MCF7 breast = system: MCF7 breast
HCT-116 colon = system: HCT-116 colon
HCC-2998 colon = system: HCC-2998 colon
KM12 colon = system: KM12 colon
MDA-MB-468 breast = system: MDA-MB-468 breast

Row | Compound | growth (T-47D breast) | growth (BT-549 breast) | growth (MDA-MB-435 melanoma) | growth (SW-620 colon) | growth (MCF7 breast) | growth (HCT-116 colon) | growth (HCC-2998 colon) | growth (KM12 colon) | growth (MDA-MB-468 breast)
1 | CN(C)C(=O)c1cc(-c2ccc3ncnc(N4CCc5cc(F)c(Cl)cc54)c3c2)cnc1N | -59.1% (active) | -82.9% (active) | -58.5% (active) | -51.8% (active) | -59.9% (active) | -97.4% (active) | -82.2% (active) | -58.3% (active) | -80.4% (active)
2 | COc1ccc(OC)c(Cn2cc(C#N)c(N)c2C(=O)c2ccc(Br)cc2)c1 | 35.6% | -86.3% (active) | 0.655% (active) | 31.2% | 27.9% | 24.3% | 71.8% | 40% | 2.73% (active)
3 | COC(=O)c1c(C(=O)OC)c2c3ccccc3c3ccccc3n2c1C(=O)C(F)(F)F | 101% | 106% | 102% | 97.1% | 91.6% | 98.7% | 122% | 106% | 92%
4 | Cc1ccc(S(=O)(=O)Nc2ccc(-c3ccc4c(c3)NC(=O)/C4=C\c3ccc[nH]3)cc2)cc1 | 18.8% | 63.7% | 90.1% | 47.2% | 3.35% (active) | 60.6% | 106% | 67.1% | -25.8% (active)
5 | Cc1cc(C2(c3cc(C)c(OCC(O)CNc4c(C)n(C)n(-c5ccccc5)c4=O)cc3C(C)C)OC(=O)c3ccccc32)c(C(C)C)cc1OCC(O)CNc1c(C)n(C)n(-c2ccccc2)c1=O (centres undefined) | 1.64% (active) | 27.3% | 12.5% | 18.4% | 15.9% | 5.4% (active) | 36.8% | 16.5% | -13.9% (active)
6 | COc1cc(CNC(=O)C[C@H](C)CCC=C(C)C)ccc1OCc1cn(-c2ccc(Br)cc2)nn1 | 49.3% | 93.6% | 98.3% | 91.7% | 60.2% | 41.9% | 95.8% | 94.6% | 46.7%
7 | COc1nc(N)ncc1-c1ccc2ncnc(N3CCc4cc(F)c(Cl)cc43)c2c1 | -46.3% (active) | 19.9% | 68.2% | 34.3% | 29.8% | -8.98% (active) | 12.2% | 70% | -24.9% (active)
8 | Nc1nc2cc(-c3ccc4ncnc(NCc5ccccc5)c4c3)ccc2o1 | -53.6% (active) | -10.8% (active) | 16.7% | 24.1% | -25.6% (active) | -20% (active) | 40.3% | 25.4% | -47.5% (active)
9 | COc1ccc(NC(=O)CSc2nnc(-c3ccc(-c4nc5ccccc5[nH]4)cc3)o2)cc1 | 78.6% | 27.3% | 20.9% | 11.4% | 13.8% | 2.37% (active) | 92.7% | 30.5% | 86.5%
10 | O=C1N/C(=N\c2nccs2)S/C1=C\c1ccc([N+](=O)[O-])cc1 | 15.2% | 35.5% | 22.2% | 20.9% | 9.68% (active) | -1.76% (active) | 22.7% | 14.2% | -14.6% (active)
11 | COc1ccc2[nH]cc(-c3cc4nc(-c5cn(C)c6ncccc56)cc(N)n4n3)c2c1 | 33.3% | -8.26% (active) | 52.5% | -53.3% (active) | -24.8% (active) | -81.3% (active) | -96.5% (active) | -66.2% (active) | -75.9% (active)
12 | COc1ccc2[nH]c(=O)c(CSc3ccccc3Nc3nccc(-c4ccc(Cl)cc4)n3)cc2c1 | 38% | 31.6% | 28.3% | 50.3% | 7.48% (active) | 11.9% | 37.6% | 31.9% | 17.3%
13 | O=C(N=Nc1c(O)[nH]c2ccc(Cl)cc12)c1ccc2nc(-c3ccc(Cl)cc3)[nH]c2c1 | -2.02% (active) | 49% | -32.9% (active) | 3.1% (active) | 1.03% (active) | 9.89% (active) | -34.6% (active) | 42.3% | -80.7% (active)
14 | N#Cc1c(-c2ccc(F)cc2)nc(SCc2ccc(F)cc2)nc1N1CCNCC1 | -66.9% (active) | 82.7% | -84.7% (active) | -83.7% (active) | -90.5% (active) | -99.3% (active) | -91% (active) | -81.2% (active) | -72% (active)
15 | COc1cc(NC(=O)CSc2nnc(-c3ccc(-c4nc5ccc(Cl)cc5[nH]4)cc3)o2)cc(OC)c1OC | 41.5% | 70.7% | -20.3% (active) | 40.1% | 6.03% (active) | 33.2% | 68.9% | 30.8% | 3.14% (active)
16 | COc1ccc2[nH]c(O)c(N=Nc3nc(-c4ccccc4)cs3)c2c1 | 0.04% (active) | 50.2% | 39.7% | 37.4% | 11.6% | 1.24% (active) | 58.6% | 46.7% | -20.7% (active)
17 | O=C(Nc1nc2ccccc2s1)Nc1ccccc1Cl | 68% | 129% | 100% | 96.8% | 69% | 79.7% | 97.3% | 93.1% | 97%
18 | COc1ccc(-c2cc(-c3ccccc3)c(C#N)c(=O)[nH]2)cc1S(N)(=O)=O | 102% | 89.5% | 102% | 102% | 103% | 103% | 122% | 103% | 102%
19 | Cc1nc(N)ncc1-c1ccc2ncnc(N3CCc4cc(F)c(Cl)cc43)c2c1 | 28.1% | 66.8% | 94.6% | 85.2% | 41.7% | 70.4% | 80.7% | 88.2% | -22.5% (active)
20 | Clc1ccc(Nc2nnc(-c3c[nH]c4ccccc34)o2)cc1 | 42% | 63.7% | 25% | 86.1% | 38.3% | 79.5% | 74.5% | 36% | -20.5% (active)
21 | CCCCCCCCc1ccc(C(=O)Nc2cccc(O)c2)cc1 | 67.7% | 51.2% | 50.5% | 93.5% | 60.3% | 65% | 109% | 54.3% | 90.9%
22 | COc1ccc(-c2nc3ccccc3n2CC(=O)N=Nc2c(O)[nH]c3ccc(Br)cc23)cc1 | 90.9% | 53.3% | 23.3% | 83% | 43.7% | 51.9% | 108% | 71.1% | 56.1%
23 | CC1CCc2c(sc3nc(SCC(=O)c4cccc(Br)c4)n(-c4ccccc4)c(=O)c23)C1 (centres undefined) | 15.9% | 78.5% | 29.5% | 28.5% | 56.9% | 2.87% (active) | 60.6% | 89.6% | 29.6%
24 | COc1cc(C2CC(c3cc(OC)c(OC)c(OC)c3)=Nc3c(N)nc(N)nc3N2)ccc1Oc1nc(Nc2ccc(F)cc2)nc(N(C)C)n1 (centres undefined) | 65.8% | 74.7% | 66.4% | 50.7% | 23.4% | 22.9% | 36.8% | 42.9% | -22.6% (active)
25 | O=C(Cn1c(-c2ccccc2)nc2ccccc21)N=Nc1c(O)[nH]c2ccc(Cl)cc12 | -29.8% (active) | -53% (active) | 2.53% (active) | 23% | 9.49% (active) | -23.7% (active) | 19.5% | 32.2% | -18.9% (active)
26 | CC1=NN(C2=NC(=O)C(CC(=O)Nc3ccccc3C(F)(F)F)S2)C(c2ccc(N(C)C)cc2)C1 (centres undefined) | 48% | 52.7% | -26.5% (active) | 60.5% | 23.4% | 30.1% | 66.2% | 39% | 3.34% (active)
